# Measurements: PubChem BioAssay
# “And” between values parts separate entries of the source, which are not always exact repeats. Equal entries are not always repeated. Records with an inconclusive call do not appear. The source made the active and inactive calls. Unless noted, no cut-off is given here; in the data, nearly all actives have AC50 up to about 26 µM.
# Key:
# [1] = growth inhibition of DIPG glioma cells, dose response, cell-based, SU-DIPG-XVII, MIPE5.0, CellTiter-Glo, qHTS (AID 1347060); settings: SU-DIPG-XVII viability, CellTiter-Glo ATP luminescence;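 for AC50: cells exposed to compound for 48 hours before viability readout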
# [2] = SU-DIPG-XXV glioma cell viability, MIPE5.0 library, qHTS (AID 1347068; cut-off not given, nearly all actives have IC50 up to about 30 µM;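 for IC50: cells exposed to compound for 48 hours before viability readout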)
# [3] = JHH-DIPG-1 glioma cell viability, MIPE5.0 library, CellTiter-Glo luminescence, qHTS (AID 1347067); settings: JHH-DIPG-1 glioma viability, CellTiter-Glo ATP luminescence;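 note: cells exposed to compound for 48 hours before readout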
# [4] = modifiers of HSF1 nuclear foci, imaging, Selleck Cancer Library (AID 1347162; in the data active = plate-normalised HSF1 focus index below about 0.46); settings: human cells, at 10 µM; SSMD: measured here: HSF1 foci SSMD mean; cell count: measured here: cell number; plate-normalised HSF1 focus index: stronger effect = lower value
# [5] = growth inhibition of DIPG glioma cells, dose response, cell-based, SU-DIPG-XIII, MIPE4.0, CellTiter-Glo, qHTS (AID 1347061; cut-off not given, nearly all actives have AC50 up to about 37 µM;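 note: cells exposed to compound for 48 hours before readout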); settings: SU-DIPG-XIII viability, CellTiter-Glo ATP luminescence
# [6] = growth inhibition of DIPG glioma cells, dose response, cell-based, JHH-DIPG-1, MIPE4.0, CellTiter-Glo, qHTS (AID 1347062; cut-off not given, nearly all actives have AC50 up to about 27 µM;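 for AC50: cells exposed to compound for two days before readout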); settings: JHH-DIPG-1 viability, CellTiter-Glo ATP luminescence
# [7] = growth inhibition of DIPG glioma cells, dose response, cell-based, SU-DIPG-IV, MIPE4.0, CellTiter-Glo, qHTS (AID 1347063; cut-off not given, nearly all actives have AC50 up to about 30 µM;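 note: compound exposure lasted 48 hours before the viability readout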); settings: SU-DIPG-IV viability, CellTiter-Glo ATP luminescence
# [8] = growth inhibition of DIPG glioma cells, dose response, cell-based, SU-DIPG-XIII, MIPE5.0, CellTiter-Glo, qHTS (AID 1347064; cut-off not given, nearly all actives have AC50 up to about 23 µM;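 for AC50: cells exposed to compound for 48 hours before the viability read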); settings: SU-DIPG-XIII viability, CellTiter-Glo ATP luminescence
# [9] = viability loss in pontine glioma line – cell-based, SU-DIPG-XXV, MIPE5.0, CellTiter-Glo, qHTS, dose response (AID 1347065); settings: CellTiter-Glo ATP luminescence;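 note: cells exposed to compound for 48 hours before ATP readout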
# [10] = SU-DIPG-VI glioma cell viability, MIPE4.0 library, CellTiter-Glo luminescence, qHTS (AID 1347066; cut-off not given, nearly all actives have AC50 up to about 30 µM;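 note: cells exposed to compound for 48 hours before readout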); settings: CellTiter-Glo ATP luminescence
# [11] = kinase inhibitors against Plasmodium liver-stage infection, cell-based, known kinase inhibitor set, luminescence, hepatoma host viability (AID 624392; call rule not given here;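 note: infected cells incubated roughly two days before readout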); settings: Plasmodium liver stage in hepatoma cells, luciferase luminescence, concentration not given here; liver cell % of control: measured here: host liver cell viability; parasite % of control: stronger effect = lower value
# [12] = system: Hepatitis C virus NS3 helicase; test: HCV NS3 helicase inhibitors, primary screen, biochemical, fluorescence polarization, LOPAC1280 library (AID 687035; in the data active = inhibition above about 37%); settings: Purified HCV NS3 helicase, Cy5-dT15 ssDNA binding fluorescence polarization; stronger effect = higher value; concentration not given here
# [13] = Cy5 fluorescence quenching or enhancement artefacts, artefact control for HCV NS3 helicase inhibitor project, biochemical, LOPAC1280 (AID 687037; call rule not given here); settings: Cy5-DNA-NS3h complex fluorescence interference counterscreen
# [14] = sensitizers of A549 cells to miR-34 induction, primary screen, imaging, A549 dox-inducible miR-34, nuclei and caspase counts (AID 1347080;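 active = compounds whose cell count with miR-34 switched on is under 0.7 times the count with it off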); settings: A549 miR-34 inducible, Hoechst nuclei count, 48 h
# [15] = phospholipid biosynthesis inhibitors in animal cells, primary screen, cell-based, LOPAC library, screen 4 (AID 1347384; call rule not given here); settings: phospholipid biosynthesis inhibition screen, at 10 µM
# [16] = viability rescue of complex I mutant cybrids, primary screen, cell-based, galactose medium, ATP luminescence (AID 1645843;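 active = z-score of at least 1.8 in each of two replicates, scored against plate mean and spread of sample wells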;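 note: positive z means more ATP and so rescue of galactose-driven cybrid death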); settings: complex I mutant cybrid cells, 72 h, stronger effect = higher value
smiles,measurement,setting,value
C[C@H]1C[C@@H](n2c(Nc3ccc(OC(F)(F)F)cc3)nc3cc(CCC(=O)O)ccc32)CC(C)(C)C1,AC50,[1],23.5 µM (active)
same,outcome,[2],inactive
CC(C)(c1ccc(OCC(O)CO)cc1)c1ccc(OCC(O)CCl)cc1 (stereo unspecified),outcome,[1],inactive
same,outcome,[3],inactive
same,outcome,[2],inactive
Cn1ncnc1[C@H]1c2n[nH]c(=O)c3cc(F)cc(c23)N[C@@H]1c1ccc(F)cc1,AC50,[1],0.742 µM (active)
same,outcome,[3],inactive
same,outcome,[2],inactive
O=C(NO)C1(CS(=O)(=O)c2ccc(Oc3ccc(Cl)cc3)cc2)CCOCC1,outcome,[1],inactive
same,AC50,[3],3.72 µM (active)
same,outcome,[2],inactive
CC[C@@]1(O)C(=O)OCc2c1cc1n(c2=O)Cc2c-1nc1ccccc1c2CCNC(C)C,AC50,[1],0.00742 µM (active)
same,outcome,[2],inactive
CNC(=O)[C@@H](NC(=O)[C@H](CC(C)C)[C@H](O)C(=O)NO)C(C)(C)C,AC50,[1],18.6 µM (active)
same,outcome,[2],inactive
same,SSMD,[4],3.3
same,cell count,[4],6770
same,plate-normalised HSF1 focus index,[4],1.2 (inactive)
Cc1cc(OCCCc2c(C(=O)O)n(Cc3cccnc3)c3c(-c4c(COc5ccc(N6CCN([S+](C)(=O)[O-])CC6)cc5)nn(C)c4C)cccc23)cc(C)c1Cl,outcome,[5],inactive
same,outcome,[6],inactive
same,AC50,[7],20.9 µM (active)
O=[N+]([O-])c1ccc(Nc2ccccc2-c2ccccc2)c2nonc12,outcome,[5],inactive
same,outcome,[6],inactive
same,outcome,[7],inactive
same,AC50,[8],23.5 µM (active)
same,AC50,[9],18.6 µM (active)
same,AC50,[10],20.9 µM (active)
same,AC50,[3],23.5 µM (active)
Cc1ccc(NC(=O)Nc2cc(C(F)(F)F)ccc2F)cc1Nc1ccc2c(c1)NC(=O)/C2=C\c1ccc[nH]1,AC50,[5],18.7 µM (active)
same,AC50,[6],18.7 µM (active)
same,AC50,[7],4.18 µM (active)
same,AC50,[8],8.33 µM (active)
same,AC50,[9],6.61 µM (active)
same,AC50,[10],3.72 µM (active)
same,AC50,[3],10.5 µM (active)
same,IC50,[2],9.34 µM (active)
CC(C)NC[C@@H](C(=O)N1CCN(c2ncnc3c2[C@H](C)C[C@H]3O)CC1)c1ccc(Cl)cc1,AC50,[5],11.8 µM (active)
same,AC50,[6],23.5 µM (active)
same,AC50,[7],7.43 µM (active)
same,AC50,[8],4.68 µM (active)
same,AC50,[9],5.25 µM (active)
same,AC50,[10],2.64 µM (active)
O=C(CO)N1CCC(c2[nH]nc(-c3ccc(Cl)cc3)c2-c2ccncn2)CC1,liver cell % of control,[11],88.6% and 86.6% and 97.2%
same,parasite % of control,[11],11.9% (inactive) and 26% (inactive) and 30.9% (inactive)
same,outcome,[5],inactive
same,outcome,[6],inactive
same,outcome,[7],inactive
same,outcome,[8],inactive
same,outcome,[9],inactive
same,outcome,[10],inactive
same,outcome,[2],inactive
O=C(CC12CC3CC(CC(C3)C1)C2)Nc1cccc2nc(NCCNCCO)ccc12,AC50,[5],14.8 µM (active)
same,AC50,[6],20.9 µM (active)
same,AC50,[7],10.5 µM (active)
same,outcome,[8],inactive
CCN(CC)CCn1c(=O)c(Cc2ccc(OC)cc2)nc2ccccc21,inhibition,[12],0% (inactive)
same,fluorescence ratio (interference),[13],1 (inactive)
same,outcome,[5],inactive
same,outcome,[6],inactive
same,outcome,[7],inactive
same,outcome,[8],inactive
same,outcome,[9],inactive
same,outcome,[10],inactive
same,outcome,[3],inactive
same,outcome,[2],inactive
same,fold change,"[14]; stronger effect = lower value, cell number ratio, induced over uninduced",0.991 (inactive)
same,fold change,[14]; measured here: relative caspase fold change +Dox/-Dox,1.5
same,cell count,"[14]; measured here: total cells with miR-34 induction, stronger effect = lower value",9100
same,cell count,[14]; measured here: total cells without miR-34 induction,9170
same,outcome,[15],inactive
same,z-score,[16],-0.075 (inactive)
